Compounds without any hit were thinned out: in the full panel of roughly 79,000, 15% have a hit. The source made the active and inactive calls. No stated cut-off is given here; in the data, active means growth inhibition above about 70%; inactive means the rest.
Key:
[1] = NCI Yeast Anticancer Drug Screen. Data for the rad50 strain (AID 155);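 further: 0% = growth of vehicle-only cultures of the same strain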; settings: S. cerevisiae rad50 strain growth inhibition; at 50.0 µM; stronger effect = higher value
In short: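 A DNA repair-deficient yeast mutant serves as the test organism; compound-induced growth inhibition is calculated against vehicle-treated cells.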

[2] = NCI Yeast Anticancer Drug Screen. Data for the mec2-1 strain (AID 157); settings: S. cerevisiae mec2-1 strain, at 50.0 µM, stronger effect = higher value
In short: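 Using mec2-1 yeast: add compound, measure growth, express inhibition versus vehicle-treated cultures.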

[3] = NCI Yeast Anticancer Drug Screen. Data for the sgs1 mgt1 strain (AID 161);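 further: 0% = growth of cultures given vehicle only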; settings: S. cerevisiae sgs1 mgt1 strain, at 50.0 µM, stronger effect = higher value
In short: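 Percent growth inhibition was derived by comparing compound-exposed mutant yeast with vehicle-exposed cultures. The strain carries alterations in DNA damage repair.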

[4] = NCI Yeast Anticancer Drug Screen. Data for the cln2 rad14 strain (AID 165);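 further: 0% = growth equal to vehicle treated cultures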; settings: S. cerevisiae cln2 rad14 strain, at 50.0 µM, stronger effect = higher value
In short: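 Yeast strain cln2 rad14, bearing defects in cell cycle control and DNA repair, serves as the test system; values reflect growth inhibition compared with vehicle.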

[5] = NCI Yeast Anticancer Drug Screen. Data for the bub3 strain (AID 167); settings: S. cerevisiae bub3 mutant strain, at 50.0 µM, stronger effect = higher value
In short: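 Inhibition values come from growth of compound-treated mutant yeast normalised to vehicle-treated controls.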

[6] = NCI Yeast Anticancer Drug Screen. Data for the mlh1 rad18 strain (AID 175); settings: S. cerevisiae mlh1 rad18 strain growth inhibition; at 50.0 µM; stronger effect = higher value
In short: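 Steps: expose repair-defective yeast to compound; measure growth; express inhibition against vehicle-treated controls.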

Measured: growth inhibition

Cc1cc(Cl)ccc1OC(=O)NC1CCCCC1
inactive: [1] -2.5% | [2] 24.4% | [3] -2.35% | [4] -13.5% | [5] 30.4% | [6] 30.4%

Cc1[nH]c(=O)n2c(C)nnc2c1C(=O)O
inactive: [1] -5.3% | [2] -4.15% | [3] 1.95% | [4] -10.2% | [5] -2.7% | [6] -1.55%

c1ccc(-c2cc(-c3ccncc3)cc(-c3ccncc3)n2)cc1
inactive: [1] 3.85% | [2] -21% | [3] 9.4% | [4] 18.6% | [5] -1.9% | [6] -85.2%

O=C(O)CCCCc1ccc2ccccc2c1
inactive: [1] 4% | [2] 15.4% | [3] 16.4% | [4] 29.2% | [5] 5.95% | [6] 26.8%

NCC(=O)NC1CCCCC1
inactive: [1] 30.6% | [2] 1.85% | [3] -8.45% | [4] 25.4% | [5] -3.65% | [6] 5.3%

COC(=O)N/N=C/c1oc(-c2cccc([N+](=O)[O-])c2)c(-c2cccc([N+](=O)[O-])c2)c1[N+](=O)[O-]
inactive: [1] 19.4% | [2] 30.1% | [3] 16.5% | [4] 22.6% | [5] 21% | [6] 22.6%

COc1ccc(C(C)=O)c(O)c1OC
inactive: [1] -3.3% | [2] 4.7% | [3] 9.1% | [4] -3.35% | [5] -3.1% | [6] 3%

O=C(O)CCCc1ccc2c(c1)-c1ccccc1S2=O (stereo unspecified)
inactive: [1] 0.65% | [2] 3.8% | [3] 1.25% | [4] -3.6% | [5] -4% | [6] 13.1%

CC(=O)Oc1c2oc3cc(O)c(O)cc3c2c(OC(C)=O)c2oc3cc(O)c(O)cc3c12
inactive: [1] -0.4% | [2] 0.05% | [3] -1.15% | [4] -5.45% | [5] -0.8% | [6] -29.1%

CCOC(=O)c1c(C)[nH]c(C2=NCCC2)c1C
inactive: [1] -8.7% | [2] 5.3% | [3] 1.7% | [4] -55.9% | [5] 2.95% | [6] -5.95%

NC(=O)C1C=CN(Cc2ccccc2)C=C1
inactive: [1] -5.2% | [2] 7.45% | [3] -0.65% | [4] -12.8% | [5] 23.4% | [6] 7.3%

CSc1ccc(NC(=O)Nc2cc(C(C)C)ccc2C)cc1
inactive: [1] 0.6% | [2] 38.4% | [3] 13.9% | [4] -18% | [5] 43.2% | [6] 28.2%

CSc1nc(N)c(N)c(N)n1
inactive: [1] 0.1% | [2] 2.9% | [3] -2.75% | [4] -21.8% | [5] 11.8% | [6] 14.4%

N/C=N/OCc1ccccc1
inactive: [1] 10% | [2] 5.05% | [3] 9% | [4] 4.7% | [5] -3.75% | [6] 5.75%

CCCCN1C[C@H](OC(=O)CCC)[C@@H](OC(=O)CCC)[C@H](OC(=O)CCC)[C@H]1COC(=O)CCC
inactive: [1] -18.4% | [2] -15.7% | [3] -11% | [4] -5.3% | [5] -23.9% | [6] -15.7%

C=CCOc1c(C)cc(C)cc1C
inactive: [1] 5.3% | [2] -17.4% | [3] -5.95% | [4] -16.3% | [5] -14.8% | [6] -6.85%

O=C1OC(c2ccccc2)N(C(=O)c2ccccc2)C1Cc1ccc(OCc2ccccc2)cc1 (stereo unspecified)
inactive: [1] -30.5% | [2] -6.4% | [3] -5.65% | [4] -13.7% | [5] 0.95% | [6] 5.75%

C[C@]12CC[C@@H]3c4ccc(OP(=O)(O)O)cc4CC[C@H]3[C@@H]1CCC2=O
inactive: [1] -7% | [2] 4.9% | [3] -22.7% | [4] -23.9% | [5] -24.6% | [6] -14.1%

CC(C)(C)C1CCC(=NO)CC1 (stereo unspecified)
inactive: [1] 23.1% | [2] 16.1% | [3] 16.5% | [4] 18.3% | [5] 14.3% | [6] 23.8%

NNC(=O)Nc1ccccc1
inactive: [1] 3.8% | [2] 5.55% | [3] -0.5% | [4] -13.6% | [5] -2.4% | [6] -3.15%

O=C1c2ccccc2C(=O)N1C1(C(=O)O)CCCC1
inactive: [1] -5.3% | [2] -7.6% | [3] -7.65% | [4] -27.1% | [5] -15.6% | [6] -10.4%

CCC(Cc1ccco1)C(=O)NC(N)=O (stereo unspecified)
inactive: [1] -10.2% | [2] 4.4% | [3] -9.8% | [4] -9.1% | [5] 0.65% | [6] 11.3%

COC(=O)c1ccccc1Cl
inactive: [1] -11.2% | [2] 4% | [3] 9.05% | [4] -14.3% | [5] 6.65% | [6] 26.1%

CCOCCOCCOC12C(=O)C(Cl)=C(Cl)C(=O)C13C1CC2C(Cl)C13 (stereo unspecified)
active: [1] 99.4% | [2] 99.5% | [3] 98.9% | [4] 98% | [5] 98.7% | [6] 98.2%

O=C(O)C#Cc1ccc(Cl)cc1
inactive: [1] -20.1% | [2] -23.8% | [3] -17.6% | [4] -9.05% | [5] -24.4% | [6] -13.6%

Cc1ccc(-c2nc(C)c(C(=O)Nc3ccc(Cl)cc3)s2)cc1
inactive: [1] -36.6% | [2] -25.4% | [3] -59.4% | [4] 2.85% | [5] -12.3% | [6] -65.9%

O=C(CN1C(=O)c2ccccc2C1=O)OC1C=CCCC1 (stereo unspecified)
inactive: [1] 12.2% | [2] 0.65% | [3] 1.5% | [4] 18.7% | [5] 9.6% | [6] 10.3%

O=C1CSC2=NC3=C(COC/C3=C\c3ccc(Br)cc3)C(c3ccc(Br)cc3)N12 (stereo unspecified)
inactive: [1] 7.05% | [2] 14.3% | [3] 39.1% | [4] 18.9% | [5] 33.6% | [6] 33.1%

Cn1nc2ccc3nccc(NCCNCCO)c3c2n1
inactive: [1] -3.65% | [2] -8.8% | [3] -4.65% | [4] 7.4% | [5] -4.8% | [6] -9.65%

C[N+]([O-])(C/C=C/c1ccccc1)c1ccccc1 (stereo unspecified)
inactive: [1] -3.25% | [2] -2.3% | [3] -2.65% | [4] 5.45% | [5] -29.1% | [6] -2.7%

Cc1ccc(-c2n[nH]c(=O)n2/N=C\c2ccc([N+](=O)[O-])cc2)cc1
inactive: [1] 34% | [2] 7.3% | [3] -12.4% | [4] 3.55% | [5] -11.9% | [6] -41.5%

O=C(O)/C=C/C(=O)Nc1cc(Cl)cc2c1-c1c(Cl)cc(Cl)cc1C2=O
inactive: [1] 30.9% | [2] 8.95% | [3] 31.6% | [4] -52.6% | [5] -4% | [6] 4.25%

CC1(C)CC(=O)NC1=O
inactive: [1] 30.8% | [2] 2% | [3] 8.55% | [4] -0.2% | [5] -19% | [6] 9.3%

CC(C)C(C)(O)CO (stereo unspecified)
inactive: [1] -21.9% | [2] 1.75% | [3] -1.2% | [4] 16.8% | [5] -6.2% | [6] -13.7%

CC1=Nc2nc(=NCCCN(C)C)nc3cccc(n23)N1
inactive: [1] 7.6% | [2] -1.35% | [3] 7.65% | [4] 11.2% | [5] 6.4% | [6] 4%

ClCC1CCN(Cc2ccccc2)CC1
inactive: [1] -4.5% | [2] 13.9% | [3] 6.7% | [4] -17.4% | [5] -10.5% | [6] 6.9%

O=C1c2ccccc2-c2ccc(N=Cc3cccs3)cc21
inactive: [1] 30.9% | [2] -5.65% | [3] -3.35% | [4] 9.4% | [5] 33.5% | [6] 11.7%

Cc1ccc(OCC(=O)C2CSc3ccc(Cl)cc32)cc1 (stereo unspecified)
active: [4] 70.6% | [5] 75.7% | [6] 73.5%
inactive: [1] 67.8% | [2] 33% | [3] 26.4%

CCCOC(=O)c1ccc(Cl)c(Cl)c1
inactive: [1] 10.6% | [2] 7.85% | [3] 2.5% | [4] -58.2% | [5] -6.15% | [6] 5.9%

CCCNCCC(=O)Nc1ccccc1C(=O)OCC
inactive: [1] 3.15% | [2] -18% | [3] 0.2% | [4] -43.1% | [5] 29.3% | [6] -6.25%

COc1cccc(C(OC(=O)c2ccccc2)c2nncc3ccccc23)c1OC (stereo unspecified)
inactive: [1] 32.4% | [2] 11.8% | [3] 9.6% | [4] 5.9% | [5] 9.85% | [6] 5.8%

— PubChem BioAssay (NCI)
